Source: PubChem BioAssay
Sampled rows, rich in hits. Any-hit rate of the full collection: about 19%.
HT1080 IDH1KD tx: qHTS for induction of synthetic lethality in tumor cells producing 2HG: qHTS for the HT-1080-IDH1KD cell line | HT-1080 IDH1 knockdown viability, ATP luminescence, 48 h | Potency, µM (highest dose often 46.1 µM), for the others: at the top dose activity, negative = toxicity, hits mostly cytotoxic | 2% of 360,000 active | AID 686971, 2013;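 also: potency is read from the fitted curve at half-maximal effect; 0% = DMSO wells and -100% = cell-free medium wells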
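Viability of IDH1-knockdown HT-1080 fibrosarcoma cells was assessed by CellTiter-Glo after 48 h at 37 °C with titrated compound; concentration-effect curves were classified by fit quality and response size.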
TDP1 cell CPT: qHTS for Inhibitors of human tyrosyl-DNA phosphodiesterase 1 (TDP1): qHTS in cells in presence of CPT; chicken DT40 Tdp1-/-;hTDP1 cells + 20 nM CPT, ATP luminescence, 48 h; Potency, µM (top dose mostly 46.2 µM), inactives show at the highest dose activity change, negative = growth inhibition, actives largely listed as inhibitors; 12% of 420,000 active; also: potency is read from the fitted curve at half-maximal effect; nearly all actives have a fitted effect of over 55% in size
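Chicken DT40 Tdp1-/- cells stably complemented with human TDP1 were seeded at 400 cells/well in medium containing 20 nM camptothecin, exposed to pin-transferred compounds, and grown at 37 °C for at least 48 hr. Viability was read as ATP luminescence.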
IL1B secr inh: qHTS for Inhibitors of Inflammasome Signaling: IL-1-beta AlphaLISA Primary Screen; THP-1 LPS/ATP IL-1B secretion, AlphaLISA, 16 h; hits give low values; activity change, % at 57.5 µM; 4.7% of 360,000 active; in the data active = activity change below about -50%; inconclusive = mostly about -30% to -49%
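Secreted IL-1B measured by AlphaLISA bead assay after 16 h compound exposure of THP-1 cells; compounds (final up to 57.5 uM) added 1 h before LPS (250 ng/mL) and ATP (1.25 mM) stimulation; lower signal means less secretion.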
DT40 TDP1 no CPT: qHTS for Inhibitors of human tyrosyl-DNA phosphodiesterase 1 (TDP1): qHTS in cells in absence of CPT. DT40 Tdp1-/- hTDP1 cells, no CPT, ATP luminescence, 48 h. Potency, µM (highest dose often 46.2 µM), inactives show top-dose activity change, negative = growth inhibition, most hits filed as inhibitors. 15% of 420,000 active; also: potency is read from the fitted curve at half-maximal effect; nearly all actives have a fitted effect of over 55% in size
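A cellular qHTS used chicken DT40 cells lacking endogenous Tdp1 but carrying stably transfected human TDP1. Compounds were applied without camptothecin, and cell growth kinetics were judged by ATP-dependent luminescence after ≥48 hr.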
HT1080NT lethal: qHTS for induction of synthetic lethality in tumor cells producing 2HG: qHTS for the HT-1080-NT fibrosarcoma cell line; AID 686970, 2013; Potency, µM (titrated, usually from 46.1 µM), without a hit: at the highest dose activity, negative = less viability, most hits filed as cytotoxic; 1.6% of 360,000 active; HT-1080-NT fibrosarcoma viability, CellTiter-Glo ATP luminescence, 48 h;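 also: NT is the 2HG producing partner of a matched IDH1 knockdown line; potency is read from the fitted curve at half-maximal effect; 0% = DMSO-treated cells and -100% = media-only wells without cells; nearly all actives have a fitted effect of over 55% in size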
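Toxicity toward the 2HG-producing NT line was scored as %Activity, normalised to DMSO and no-cell wells, from CellTiter-Glo luminescence after 48 hours' treatment.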
The depositor's hits bear a star; i = inactive; ? = inconclusive; · = no result shown; [ ] = another dose, or the depositor's remark. Unless noted, calls follow the shape of the dose curve; as a rule, active = well fitted curve in the direction sought with a large enough effect; inconclusive = small, poorly fitted or top-dose-only effect, or another doubt; inactive = no such curve, though single readings can be large; an effect the other way counts as inactive or inconclusive. Unless noted, % is scaled to controls: 0 for no effect and ±100 for the full control effect.

SMILES	HT1080 IDH1KD tx	TDP1 cell CPT	IL1B secr inh	DT40 TDP1 no CPT	HT1080NT lethal
CCOc1ccc2[nH]cc(C(=O)N3CCN(C4CCCCC4)CC3)c(=O)c2c1	0%	0%	13	-12%	-4%
O=C(NCc1ccc(Cl)cc1)N1CCN(Cc2ccccc2)CC1	?	23µM*	-21	?	-20%
CCC(=O)Nc1ccc(C(=O)NNC(=O)c2cc(OC)c(OC)c(OC)c2)cc1	20%	2%	0	-27%	8%
O=C(CSc1nc2scc(-c3ccccc3)c2c(=O)[nH]1)N1CCOCC1	20%	?	-10	-28%	9%
O=C(CNC(=O)c1cccc(F)c1)N/N=C/c1cc(Br)ccc1OC(=O)/C=C/c1ccco1	?	7.3µM*	191	3.7µM*	?
Cc1cc(C)n(C(=O)COc2ccccc2[N+](=O)[O-])n1	18%	-3%	-10	-3%	17%
CCOC(=O)/C=C/C(=O)OCC(=O)Nc1ccc(C)cc1	2%	-24%	-18	?	0%
O=S(=O)(Nc1nc2ccc(Cl)cc2s1)c1cccs1	-11%	?	21	-17%	-14%
CCCCCC1CCNCC1	·	6.3µM*	·	8.9µM*	·
O=C(NCC1CCCO1)c1ccc2c(c1)N(Cc1ccc(F)cc1)CCS2 (stereo unspecified)	0%	?	-7	?	5%
CCCC(=O)N1CCN(c2nc3ccc(F)cc3s2)CC1	·	15µM*	·	12µM*	·
COc1ccccc1OCC(=O)N(Cc1nc(-c2ccccc2)no1)C(C)C	-1%	-18%	-59*	?	-6%
O=C(NCC1(N2CCCCC2)CCCCC1)c1ccc(-n2cc(NC(=O)c3cccnc3)cn2)cc1	·	-5%	·	?	·
CN(Cc1cccs1)C(=O)c1ccc(Cl)c(S(=O)(=O)N2CCCCCC2)c1	-14%	-30%	-9	?	?
COc1cccc(N2CC(NC(=O)c3cc(Cl)ccc3OC)CC2=O)c1 (stereo unspecified)	·	?	·	16µM*	·
O=C(Cc1ccccc1)NCC1COc2ccccc2O1 (stereo unspecified)	-21%	4%	2	-13%	-1%
COc1ccc(/C=C2\Oc3cc(OC(=O)N4CCOCC4)ccc3C2=O)cc1	5%	18µM*	-1	13µM*	6%
Cc1cccc(N2CCN(C(=S)Nc3ccc4nc(N5CCN(C)CC5)cc(C)c4c3)CC2C)c1 (stereo unspecified)	-3%	?	-72*	21µM*	-11%
COc1ccc(CCNC(=O)CCc2c(C)nc3cc(-c4ccccc4OC)nn3c2C)c(OC)c1	·	?	·	16µM*	·
CCOC(=O)CSc1nnc(CNc2ccc(Cl)cc2)n1-c1ccccc1	23%	-12%	6	-9%	3%
CC1=C(C(=O)N(C)C)CC(CC(=O)NCc2cccc3ccccc23)C(=O)N1Cc1ccc(F)cc1 (stereo unspecified)	5%	-7%	-24	?	1%
NC1(C(=O)O)CC(C(=O)O)C1 (stereo unspecified)	·	-2%	·	-5%	·
O=C1CC(c2ccc(O)c(O)c2)Oc2c1ccc(O)c2O (stereo unspecified)	-4%	11%	-6	-2%	-1%
COc1ccc(-c2cc(NC(C)=O)c3ncc(-c4ccc(OC)c(OC)c4)n3c2)c(OC)c1	?	23µM*	-59*	21µM*	?
O=C(Nc1ccc(-n2cnnn2)cc1)c1cc(S(=O)(=O)N2CCCC2)ccc1Cl	6%	?	-4	?	0%
SMILES	HT1080 IDH1KD tx	TDP1 cell CPT	IL1B secr inh	DT40 TDP1 no CPT	HT1080NT lethal
O=C(Nc1ccc2c(c1)OCO2)c1cc(C2CCCCN2S(=O)(=O)Cc2ccccc2)on1 (stereo unspecified)	-2%	-10%	?	-25%	0%
COc1ccc(C2C(C(=O)Nc3cccnc3)=C(C)Nc3nc(-c4ccc(OC)c(OC)c4)nn32)cc1 (stereo unspecified)	·	2%	·	-16%	·
COC(=O)C1=C(C)N(Cc2ccccc2)C(=NCCc2c[nH]c3ccccc23)N[C@H]1c1cccc(F)c1	-25%	5.2µM*	-50*	2.6µM*	?
COc1ccc2sc(-c3ccc(S(C)(=O)=O)cc3)c(C#CCO)c2c1	-27%	15µM*	-55*	21µM*	?
COc1ccccc1C(=O)NCCc1c(C)[nH]c2c(C)ccc(F)c12	8%	-14%	-8	-6%	14%
COc1cc(/C(C)=C/c2ccccc2)c2c(c1)oc1ccccc12	·	?	·	14µM*	·
O=C(CN(C(=O)c1csnn1)c1ccc(F)cc1)NCc1ccc2c(c1)OCO2	16%	0%	-3	-13%	8%
COc1cc2oc3ccc(C#Cc4ccc(N)cc4)cc3c(=O)c2cc1OC	-7%	?	-23	?	-18%
CCn1nc(C)cc1C(=O)NC1CC(C)(C)Cc2c1cnn2-c1cccc(F)c1 (stereo unspecified)	-10%	21µM*	i	16µM*	-1%
CCOc1ccccc1NC(=O)c1c(NC(=O)c2ccncc2)sc2c1CCC(C(C)(C)C)C2 (stereo unspecified)	·	-23%	·	-17%	·
COc1ccccc1NC(=O)COC(=O)c1c(NC(C)=O)sc(C)c1C	-16%	?	1	16µM*	-15%
O=C(Nc1ccccc1)c1nc[nH]c1C(=O)NCCN(CCNC(=O)c1[nH]cnc1C(=O)Nc1ccccc1)CCNC(=O)c1[nH]cnc1C(=O)Nc1ccccc1	?	?	-26	23µM*	?
CCOC(=O)c1[nH]c(C)c(C(=O)Nc2ccccc2F)c1C	?	2.3µM*	0	2.6µM*	?
OC(CN1CCCCC1)c1ccc(Br)cc1 (stereo unspecified)	-4%	-18%	26	-8%	-1%
COc1cc(C(C)=O)ccc1OCC(=O)Nc1ccccc1N1CCCCC1	?	9.2µM*	?	8.2µM*	?
COCCNc1ccc2cc(S(=O)(=O)N3CCCCC3)ccc2n1	·	-8%	·	?	·
Cc1cc2c(cc1NC(=O)c1ccccc1Cl)n(C)c(=O)c(=O)n2C	·	-20%	·	-14%	·
CC(C)(C)c1ccc(OCCC(=O)Nc2cccc(S(=O)(=O)NC3=NCCCCC3)c2)cc1	?	23µM*	-29	23µM*	?
CCOC(=O)c1ccc(NC(=O)CCC(=O)N2Cc3ccccc3Oc3ncccc32)cc1	·	16µM*	·	21µM*	·
Nc1c(S(=O)(=O)c2ccccc2)c2nc3ccccc3nc2n1Cc1ccco1	-17%	18µM*	-26	?	-27%
CCOC(=O)C1CCN(C(=O)COC(=O)c2ccc(=O)n(Cc3ccccc3)n2)CC1	17%	6%	18	-2%	14%
